A selection: hits, their analogues and other compounds. The true share with any hit is near 1.5%.
MEX-5 binding = C. elegans MEX-5 TCR-2 RNA binding activity. MEX-5/FITC-TCR2 RNA binding, fluorescence polarization; active compounds read low. activity score (negative = inhibition of binding), % at 10 µM. hit rate 0.38% among 300,000. AID 1832;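 active = inhibition past about -25% in most replicates, and total fluorescence under double the plate's negative control median, limit read from the data; inconclusive = replicates evenly split on the limit, or fluorescence at least double controls; inactive = too little inhibition in most replicates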;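 also: 0% = DMSO and -100% = 5 µM competing unlabeled TCR2 RNA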
MCL1-BIM inh = inhibitors of human MCL1 binding to BIM-BH3 peptide; hit rate 0.68% among 320,000; inhibition, % at 10.9 µM; GST-MCL1 / FITC-Bim-BH3 fluorescence polarization;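 active = inhibition above the mean inhibition of all tested compounds plus 3 SD, set per campaign, cut at about 40% in these data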;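 also: 0% = DMSO wells and 100% = unlabeled Bim-BH3 peptide control; higher means more loss of mP so more displacement of Bim peptide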
E coli Lon inh = E. coli protease La inhibition. P0A9M0. inhibition, % at 7.94 µM. purified E. coli Lon protease, fluorescence polarization. hit rate 0.42% among 360,000; in the data active = inhibition above about 13%, passing the limit was not always enough;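 also: 0% = enzyme with probe and DMSO and 100% = no enzyme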
EBV gp42 block = EBV gp42 inhibition | hit rate 0.42% among 220,000 | AID 1085 | inhibition, % (tested at 21.74 µM) | Fluorescence polarization binding assay, mP read-out; in the data active = inhibition above about 50%
Bcl-xL primary = Bcl-xL (human) inhibition. Q07817. GST-Bcl-xL / FITC-Bim BH3 peptide fluorescence polarization. inhibition, % at 10.9 µM. hit rate 0.7% among 320,000. AID 2129;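 active = inhibition above the mean of all tested compounds plus 3 SD, cutoff set per campaign, cut at about 30% in these data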;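 also: 0% = DMSO wells and 100% = unlabeled Bim-BH3 peptide competitor; inhibitors lower millipolarization by displacing the labeled peptide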
GLD-1 RNA inh = GLD-1-TGE RNA interaction inhibition (C. elegans) | purified GLD-1 + fluorescein TGE RNA, fluorescence polarization | inhibition, % at 5.96 µM | hit rate 0.44% among 320,000 | AID 2280;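 active = percent inhibition above a per-plate cutoff, the plate mean of test compounds plus 3 SD, cut at about 30% in these data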;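 also: 0% = DMSO wells with GLD-1 and probe and 100% = wells lacking GLD-1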
BCLXL inh confirm = Bcl-xL (human) inhibition, MCL1 counter-screen confirmation; shares compounds with MCL1-BIM inh; GST-Bcl-xL / FITC-Bim BH3 peptide FP binding; inhibition, % at 10.9 µM; hit rate 54% among 1,700;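 active = inhibition above a cutoff equal to the mean inhibition of all tested compounds plus 3 SD, cut at about 30% in these data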;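 also: 0% = DMSO wells and 100% = unlabeled Bim BH3 control peptide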
MCL1 BIM confirm = MCL1-BIM-BH3 interaction inhibition, confirmation; shares compounds with MCL1-BIM inh; GST-MCL1 / FITC-Bim-BH3 fluorescence polarization; inhibition, % at 10.9 µM; hit rate 61% among 1,700; AID 2168;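 active = inhibition above the average of all tested compounds plus 3 SD, cut at about 40% in these data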;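 also: 0% = DMSO wells and 100% = unlabeled Bim-BH3 control peptide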
The depositor's hits bear a star; u = inconclusive; x = not tested or not shown; + = active, no number.

SMILES	MEX-5 binding	MCL1-BIM inh	E coli Lon inh	EBV gp42 block	Bcl-xL primary	GLD-1 RNA inh	BCLXL inh confirm	MCL1 BIM confirm
CN(C)C(=O)N1CCN(C(=O)N2CCOCC2)CC1	1	139*	-7	-16	158*	101*	3	7
Cc1ccccc1Nc1cc2ccccc2c(=O)[nH]1	-22	81*	-44	23	82*	50*	85*	93*
CN(C)CCNC(=O)/C(=C/c1ccc(-c2cccc([N+](=O)[O-])c2)o1)NC(=O)c1ccccc1	1	7	-1	-27	0	2	x	x
COc1ccc2ccc3c(c2c1)N=C[C@]1(O3)N(C)c2ccccc2C1(C)C	2	57*	-8	-20	40*	5	39*	39
O=C(/C=C/c1ccc(Cl)c([N+](=O)[O-])c1)Nc1ccc(N2CCCC2)cc1	-5	47*	0	37	0	0	17	43*
CCOC(=O)C1=CC[C@@H](c2ccc(OC)cc2)N(S(=O)(=O)c2ccc(C)cc2)[C@H]1CC	x	x	2	x	x	x	x	x
CCN(CC)S(=O)(=O)c1ccc(N2CCOCC2)c(NC(=O)CN2C(=O)NC3(CCCC3)C2=O)c1	x	x	-9	x	x	x	x	x
COc1ccc(N2CCN(CCNC(=O)CCC(=O)NNc3nc4ccccc4c4nc(C)nn34)CC2)cc1	2	-1	-14	x	3	5	x	x
N#Cc1c(-c2ccc(Cl)cc2)cc(-c2cccs2)nc1SCC(=O)O	2	73*	1	x	50*	3	37*	53*
CN1CCN(C2=C(Cl)C(=O)C(c3cnc(N4CCCCC4)s3)=C(Cl)C2=O)CC1	-71*	93*	8	-7	77*	27	72*	92*
CC[n+]1ccccc1/C=C/c1ccc(N(C)C)cc1	30	x	-43	-153	x	x	x	x
CN(C(=O)COC(=O)c1cc[n+]([O-])cc1)c1ccccc1	-1	-5	-17	x	2	4	x	x
CCCNc1c(F)c(F)c2c(C)c3ccccc3nc2c1F	-29*	125*	60*	134*	114*	83*	106*	123*
CC(C)(C)c1cc(C(=O)O)n[nH]1	-1	48*	-8	-22	2	-1	2	14
Cc1ccc(C2=Nc3ccccc3N=C(C(Cl)Cl)C2)cc1	1	0	-6	-7	8	0	x	x
COc1ccc(/C=N/NC(=S)Nc2cccc(C(=O)O)c2)cc1OC	-3	10	0	3	9	1	x	x
Cn1cnnc1SCC(=O)Nc1sc2c(c1C(N)=O)CCC2	-5	56*	-23	65*	20	-2	24	56*
CCSc1nnc(Cc2cc(=O)[nH]c(=O)[nH]2)n1-c1ccc(Cl)cc1	1	4	13	-21	10	15	x	x
O=C(CCCN1C(=O)/C(=C/c2ccco2)SC1=S)Nc1ccccc1C(=O)O	-17	83*	-8	-12	40*	-1	39*	73*
CCN(CC)c1ccc(/C=C/C(=O)c2ccc(Br)cc2)cc1	-51*	61*	-436	+	58*	76*	62*	63*
Cc1cc[n+](-c2[nH]c(=O)sc2/C=N/N=C(\[O-])CCn2c3ccccc3c3ccccc32)cc1	x	49*	9	34	27	22	19	50*
O=C(CSc1nc2scc(-c3cccs3)c2c(=O)n1CCc1ccccc1)N1CCCC1	x	x	3	x	x	x	x	x
CCOc1cc(/C=C2/NC(=O)N(Cc3ccccc3F)C2=O)ccc1O	1	0	0	6	3	-5	x	x
Cc1ccc2[nH]c3c(c2c1)CN(C(=O)CN1CC(C)OC(C)C1)CC3 (stereo not given)	x	62*	-53	35	61*	-1	51*	60*
CC1CC(C)CN(C(=O)COC(=O)c2ccc3c(c2)OCO3)C1 (stereo not given)	x	46*	-7	x	2	5	-1	6
SMILES	MEX-5 binding	MCL1-BIM inh	E coli Lon inh	EBV gp42 block	Bcl-xL primary	GLD-1 RNA inh	BCLXL inh confirm	MCL1 BIM confirm
COCCn1c(C)c(C)c(S(=O)(=O)c2ccccc2)c1N	2	72*	8	x	68*	29	44*	62*
CCN1C(=O)/C(=C/c2cn(-c3ccccc3)nc2-c2cccnc2)SC1=S	x	x	-14	x	x	x	x	x
COc1ccc(C(=O)C[n+]2cc(Br)cc3ccccc32)cc1[N+](=O)[O-]	-1	75*	-62	x	54*	-86	22	24
CCN1CCN(c2cc(N3CCN(C(=O)c4ccco4)CC3)c3c4c(onc24)-c2ccccc2C3=O)CC1	6	103*	10	x	92*	19	52*	20
OCC[C@@H]1C[C@@H](O)[C@H](O)[C@]2(OCCc3ccccc32)O1	0	0	8	x	7	-2	x	x
COc1ccc(CCNc2c(N)n(Cc3ccccc3)c(=O)[nH]c2=O)cc1OC	-19	96*	0	43	71*	79*	74*	85*
Cc1ccc(C(=O)N2CCOCC2)cc1[N+](=O)[O-]	4	-4	-2	12	3	-5	x	x
CC(C)N1CC=C2C(C#N)=C(N)C(C#N)(C#N)[C@H](c3ccoc3)[C@H]2C1	u	183*	x	130*	158*	85*	78*	100*
Cc1cccc(N2CCN(C(=O)COc3cc(=O)n(C)c4ccccc34)CC2)c1C	2	3	-8	-4	8	3	x	x
Oc1ccc(/C=N/Nc2ccnc3cc(Cl)ccc23)c(O)c1O	0	54*	-27	x	19	-14	33*	38
COc1ccc2[nH]c3c(c2c1)CCNC3c1ccc([N+](=O)[O-])o1 (stereo not given)	-50*	96*	11	x	87*	37*	79*	101*
COC(=O)c1c(Cl)c2n3ccccc3c(C)c(-c3ccccc3)c-2c1C(=O)OC	-41*	+	20	97*	172*	179*	37*	35
O=c1c(-c2ccc([N+](=O)[O-])cc2)coc2c(O)c(O)ccc12	-10	45*	-3	-3	26	3	43*	63*
COc1ccccc1NC(=O)C(C)NS(=O)(=O)c1ccc(Cl)cc1 (stereo not given)	-1	0	4	-22	0	-4	x	x
COc1cc2c(cc1OC)CN(C(=O)CN1CCN(S(=O)(=O)c3ccc(C)c(C)c3)CC1)CC2	0	3	3	x	-1	-2	x	x
COc1cc(NC(=O)c2ccc(Br)cc2)c(OC)cc1NC(=O)c1ccccc1	2	8	13	x	4	6	x	x
COc1cccc2c(N/N=C/c3ccc(O)c(O)c3)cc(C)nc12	-6	41*	10	x	19	7	51*	73*
Cc1ccc(C(=O)Nc2nnc(CC(=O)N/N=C/c3ccc(O)c(O)c3)s2)cc1	-1	76*	-9	x	28	11	51*	80*
CN1CCN(C2=Nc3c(Cl)cc(Cl)c4cccc2c34)CC1	-7	80*	12	63*	75*	40*	82*	110*

Screening results as filed in PubChem BioAssay.
